According to PubChem BioAssay (Tox21):
Several values for one entry are separate records, joined by “and”; a condition that tells them apart may be missing. Equal entries are not always repeated. Inconclusive results are not listed. The source holds several records for some structures; these can differ, active in one and inactive in another. Activity calls are given as the source filed them. Unless noted, calls come from the whole dose curve.

Columns and labels:
[1] = Nuclear factor erythroid 2-related factor 2/antioxidant responsive element (Nrf2/ARE) small molecule agonists: qHTS cell viability counter screen in human keratinocytes (AID 1919968; active = well fitted curve in the direction sought with a large enough effect in the repeat runs; an effect the other way counts as inactive or inconclusive; note: nearly all actives have a fitted effect of over 55% in size; note: potency is the fitted concentration of half-maximal effect)
In short: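 Viability counter-screen: KeratinoSens reporter cells, DMSO-delivered compounds, 23 h at 37 C, CellTiter-Fluor fluorescence.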

[2] = Nuclear factor erythroid 2-related factor 2/antioxidant responsive element (Nrf2/ARE) small molecule agonists: luciferase reporter gene qHTS assay in human keratinocytes (AID 1919969); note: nearly all actives have a fitted effect of over 35% in size; note: potency is the fitted concentration of half-maximal effect
[3] = target: Gonadotropin-releasing hormone receptor (Homo sapiens) (UniProt P30968); test: Human gonadotropin-releasing hormone receptor (GnRHR) small molecule agonists, calcium flux assay in GnRHR-HEK293 cells (AID 1920063); note: nearly all actives have a fitted effect of over 35% in size
Sequence of Gonadotropin-releasing hormone receptor (Homo sapiens) (P30968 whole entry, looked up): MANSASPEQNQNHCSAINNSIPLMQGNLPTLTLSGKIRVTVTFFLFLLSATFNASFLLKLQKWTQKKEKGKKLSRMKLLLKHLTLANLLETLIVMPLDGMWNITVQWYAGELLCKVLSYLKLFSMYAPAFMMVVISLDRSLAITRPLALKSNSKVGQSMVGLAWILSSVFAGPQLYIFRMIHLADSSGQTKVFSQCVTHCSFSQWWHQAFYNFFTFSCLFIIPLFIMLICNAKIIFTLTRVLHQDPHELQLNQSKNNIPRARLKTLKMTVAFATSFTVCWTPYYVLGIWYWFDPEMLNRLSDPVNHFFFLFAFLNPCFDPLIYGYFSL
In short: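 Tox21-format agonist screen using human GnRHR-expressing HEK293 cells and a fluorescent calcium dye; kinetic 3-min fluorescence reading after compound addition, 15-point concentration series run in triplicate.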

[4] = target: KiSS-1 receptor (Homo sapiens) (UniProt Q969F8); test: Human kisspeptin (KISS1R) small molecule agonists, calcium flux assay in KISS1R-HEK293 cells (AID 1920064; active = well fitted curve in the direction sought with a large enough effect in the repeat runs; an effect the other way counts as inactive or inconclusive)
Sequence of KiSS-1 receptor (Homo sapiens) (Q969F8 whole entry, looked up): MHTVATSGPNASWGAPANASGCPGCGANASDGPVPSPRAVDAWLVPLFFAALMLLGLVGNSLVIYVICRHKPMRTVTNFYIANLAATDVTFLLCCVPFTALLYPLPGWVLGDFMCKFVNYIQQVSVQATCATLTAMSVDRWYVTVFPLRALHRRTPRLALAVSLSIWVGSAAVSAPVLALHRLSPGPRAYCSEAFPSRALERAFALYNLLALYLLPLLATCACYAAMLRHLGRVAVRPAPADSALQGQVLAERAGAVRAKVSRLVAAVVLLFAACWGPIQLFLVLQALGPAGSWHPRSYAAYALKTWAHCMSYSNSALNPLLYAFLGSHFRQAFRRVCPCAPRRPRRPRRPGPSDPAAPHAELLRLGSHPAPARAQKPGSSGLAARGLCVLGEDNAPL
In short: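 Intracellular calcium mobilization in KISS1R-HEK293 cells was recorded by fluorescence (Ex/Em 480/540) for 3 min following compound addition to cells pre-loaded 1 h with calcium dye.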

[5] = G protein-coupled receptor (GPCR) small molecule agonists, calcium flux assay: HEK293 wild type cell line counter screen (AID 1920065)
In short: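 In this agonist-mode screen, ATP is the positive control and DMSO the vehicle. Cells grow 18 h before a 1 h dye incubation at 37 C; signal is taken at Ex/Em 480/540 over 3 min.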

[6] = p53 small molecule agonists, cell-based qHTS assay with human liver microsomes (AID 1963577)
In short: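 p53RE-bla reporter cells were pre-incubated 5 h at 37 C, then treated with compounds plus human liver microsomes (0.5 mg/mL final) and NADPH (0.5 mg/mL final) for 16 h at 37 C. Beta-lactamase activity was read by LiveBLAzer fluorescence after 2 h at room temperature.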

[7] = p53 small molecule agonists, cell-based qHTS assay with rat liver microsomes: qHTS cell viability counter screen (AID 1963580); note: nearly all actives have a fitted effect of over 45% in size; note: potency is the fitted concentration of half-maximal effect
In short: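 p53RE-bla HCT-116 cells (4,000/well) rested 5 h at 37 C, then given Tox21 compounds in DMSO with rat liver microsomes (0.5 mg/mL final) plus NADPH (0.5 mg/mL final) for 16 h at 37 C. Viability read by CellTiter-Glo luminescence after 30 min at room temperature.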

[8] = p53 small molecule agonists, cell-based qHTS assay: qHTS cell viability counter screen (AID 1963581); note: nearly all actives have a fitted effect of over 45% in size
In short: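 Compounds are pinned onto HCT-116 p53RE-bla cells and left 16 h at 37 C. Following the reporter FRET read, ATP is quantified by CellTiter-Glo luminescence after 30 min at room temperature.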

[9] = p53 small molecule agonists, cell-based qHTS assay (AID 1963582; active = well fitted activation curve with a large enough effect in the signal ratio in the repeat runs, not every such curve was filed as active; the % refers to the signal ratio)
In short: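 Agonist activity was scored from beta-lactamase FRET fluorescence in p53RE-bla cells treated 16 h at 37 C with compounds in DMSO, substrate incubation being 2 h at room temperature.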

[10] = target: 5-hydroxytryptamine receptor 2A (Homo sapiens) (UniProt P28223); test: 5-hydroxytryptamine receptor 2A (HTR2A) small molecule antagonists, cell-based qHTS assay (AID 1963586); note: nearly all actives have a fitted effect of over 45% in size; note: potency is the fitted concentration of half-maximal effect
Sequence of 5-hydroxytryptamine receptor 2A (Homo sapiens) (P28223 whole entry, looked up): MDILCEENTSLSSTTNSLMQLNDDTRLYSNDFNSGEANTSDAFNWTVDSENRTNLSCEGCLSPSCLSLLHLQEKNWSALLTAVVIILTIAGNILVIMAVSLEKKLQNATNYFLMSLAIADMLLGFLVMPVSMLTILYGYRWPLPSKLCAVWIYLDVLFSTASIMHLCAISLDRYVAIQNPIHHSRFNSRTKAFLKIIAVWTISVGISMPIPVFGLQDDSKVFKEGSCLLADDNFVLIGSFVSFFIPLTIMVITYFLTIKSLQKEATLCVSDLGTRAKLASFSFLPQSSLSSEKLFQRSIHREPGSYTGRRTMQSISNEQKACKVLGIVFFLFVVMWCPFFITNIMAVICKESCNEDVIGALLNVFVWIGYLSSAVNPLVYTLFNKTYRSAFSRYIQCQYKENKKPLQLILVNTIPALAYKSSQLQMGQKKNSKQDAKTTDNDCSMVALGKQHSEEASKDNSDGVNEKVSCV
In short: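 Antagonist-mode intracellular calcium assay: DOI (4 nM) added after 5 min compound pre-incubation at room temperature to dye-loaded HTR2A-CHO cells. Fluorescence followed for 3 min, sampled every second.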

[11] = target: 5-hydroxytryptamine receptor 2A (Homo sapiens) (UniProt P28223); test: 5-hydroxytryptamine receptor 2A (HTR2A) small molecule agonists, cell-based qHTS assay (AID 1963587); note: nearly all actives have a fitted effect of over 30% in size
In short: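 HTR2A-CHO cells, plated 18 h at 37 C/5% CO2, dye-loaded 1 h at 37 C; compounds in DMSO added by pin tool (agonist mode). Intracellular calcium flux read as kinetic fluorescence on FDSS over 2 min at 1 s intervals.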

[12] = target: Muscarinic acetylcholine receptor M1 (Homo sapiens) (UniProt P11229); test: Cholinergic receptor muscarinic 1 (CHRM1) small molecule agonists, cell-based qHTS assay (AID 1963589); note: nearly all actives have a fitted effect of over 35% in size; note: potency is the fitted concentration of half-maximal effect
Sequence of Muscarinic acetylcholine receptor M1 (Homo sapiens) (P11229 whole entry, looked up): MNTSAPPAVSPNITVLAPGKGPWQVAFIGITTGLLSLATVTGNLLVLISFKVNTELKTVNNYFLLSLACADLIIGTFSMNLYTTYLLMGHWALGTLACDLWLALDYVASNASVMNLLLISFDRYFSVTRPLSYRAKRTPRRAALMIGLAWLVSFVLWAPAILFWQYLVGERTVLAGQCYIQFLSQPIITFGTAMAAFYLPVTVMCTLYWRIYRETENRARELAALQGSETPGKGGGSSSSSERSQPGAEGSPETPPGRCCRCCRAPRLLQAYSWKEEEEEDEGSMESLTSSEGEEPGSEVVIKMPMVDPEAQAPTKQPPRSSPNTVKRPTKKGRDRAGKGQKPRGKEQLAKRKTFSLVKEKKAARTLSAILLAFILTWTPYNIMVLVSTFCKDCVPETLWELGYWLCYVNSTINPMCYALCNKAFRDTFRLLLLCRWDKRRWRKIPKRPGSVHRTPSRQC
In short: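 Stable CHRM1-CHO cells (human receptor) were incubated 18 h, dye-loaded for 1 h at 37 C and exposed to test compounds for agonist activity, with calcium-dependent fluorescence followed kinetically.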

[13] = target: Beta-2 adrenergic receptor (Homo sapiens) (UniProt P07550); test: Adrenergic beta2 receptor (ADRB2) small molecule antagonists, cell-based qHTS assay (AID 1963592); note: series mostly up to about 92 µM; nearly all actives have a fitted effect of over 50% in size
Sequence of Beta-2 adrenergic receptor (Homo sapiens) (P07550 whole entry, looked up): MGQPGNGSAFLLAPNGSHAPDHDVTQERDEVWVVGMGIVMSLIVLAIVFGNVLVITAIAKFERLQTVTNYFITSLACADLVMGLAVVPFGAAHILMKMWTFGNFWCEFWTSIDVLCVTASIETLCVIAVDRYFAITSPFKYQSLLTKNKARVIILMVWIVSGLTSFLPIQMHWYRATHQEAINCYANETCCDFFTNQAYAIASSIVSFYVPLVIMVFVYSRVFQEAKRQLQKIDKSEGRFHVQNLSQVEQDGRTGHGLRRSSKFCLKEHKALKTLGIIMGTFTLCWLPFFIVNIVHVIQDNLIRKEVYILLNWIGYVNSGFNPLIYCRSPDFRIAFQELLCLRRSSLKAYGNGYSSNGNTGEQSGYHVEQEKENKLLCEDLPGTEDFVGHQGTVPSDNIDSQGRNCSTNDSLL
In short: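 Cells (CHO, stable ADRB2 overexpression) incubated 18-20hr at 37C; compounds added from DMSO; agonist mix (1nM isoproterenol, 100uM IBMX, 25uM Ro-20-1724) added; 0.5hr RT; d2-cAMP and anti-cAMP-cryptate added; 1hr RT; 665/615 nm read.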

[14] = target: Beta-2 adrenergic receptor (Homo sapiens) (UniProt P07550); test: Adrenergic beta2 receptor (ADRB2) small molecule agonists, cell-based qHTS assay (AID 1963593);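 note: CHO cells stably overexpressing human ADRB2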
In short: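 CHO cells stably over-expressing ADRB2 were plated overnight at 37C, then dosed with compounds plus a stimulation mix containing 100uM IBMX and 25uM Ro-20-1724 for 0.5hr at room temperature. cAMP was measured by HTRF competition, 1hr.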

[15] = target: D(2) dopamine receptor (Homo sapiens) (UniProt P14416); test: Dopamine D2 receptor (DRD2) small molecule agonists, cell-based qHTS assay (AID 1963594); note: nearly all actives have a fitted effect of over 35% in size
Sequence of D(2) dopamine receptor (Homo sapiens) (P14416 whole entry, looked up): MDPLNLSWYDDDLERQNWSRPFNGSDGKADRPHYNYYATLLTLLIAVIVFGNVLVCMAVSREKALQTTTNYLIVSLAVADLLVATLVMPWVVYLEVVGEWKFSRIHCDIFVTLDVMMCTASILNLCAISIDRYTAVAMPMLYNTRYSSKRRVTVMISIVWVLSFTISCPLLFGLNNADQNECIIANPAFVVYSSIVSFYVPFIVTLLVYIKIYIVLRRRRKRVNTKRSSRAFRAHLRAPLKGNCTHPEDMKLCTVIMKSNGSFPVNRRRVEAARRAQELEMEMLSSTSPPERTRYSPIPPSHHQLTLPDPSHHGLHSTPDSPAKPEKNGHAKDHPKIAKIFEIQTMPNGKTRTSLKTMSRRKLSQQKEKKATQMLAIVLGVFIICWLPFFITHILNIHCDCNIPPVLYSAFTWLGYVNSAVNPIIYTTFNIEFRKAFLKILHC
In short: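 HEK293 cells stably expressing DRD2 were cultured 24 h at 37 C, then given Ro20-1724 (0.1 mM final) and compounds for 10 min at room temperature. NKH477 (200nM) was then added for 30 min. cAMP was read by HTRF.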

[16] = target: D(2) dopamine receptor (Homo sapiens) (UniProt P14416); test: Dopamine D2 receptor (DRD2) small molecule antagonists, cell-based qHTS assay (AID 1963595; active = well fitted inhibition curve with a large enough effect in the signal ratio in the repeat runs, with a control signal flat; the % refers to the signal ratio)
In short: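 Cells were plated and grown for 24 h at 37 °C. Ro20-1724 (0.1 mM final) went in first, then compound for 10 min. NKH477 (200 nM) with quinpirole (12 nM) followed for 30 min at RT, then HTRF detection reagents for 1 h.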

[17] = target: Muscarinic acetylcholine receptor M1 (Homo sapiens) (UniProt P11229); test: Cholinergic receptor muscarinic 1 (CHRM1) small molecule antagonists, cell-based qHTS assay (AID 1963588); note: nearly all actives have a fitted effect of over 40% in size; note: potency is the fitted concentration of half-maximal effect
In short: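 CHRM1-CHO calcium-flux assay, antagonist mode. Cells were seeded 18 h, dye-loaded 1 h at 37 C and given compound for 5 min at RT, then acetylcholine was added at 50nM. FDSS fluorescence was read 3 min; 15 concentrations, three runs.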

[18] = cAMP Responsive Elements (CRE) small molecule agonists, cell-based qHTS assay (AID 1963590)
In short: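 FRET-based beta-lactamase readout (LiveBLAzer B/G, 2 h RT) quantified CRE activation in HEK 293T CRE-bla cells after 3 h treatment with DMSO-dissolved compounds.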

[19] = cAMP Responsive Elements (CRE) small molecule antagonists, cell-based qHTS assay (AID 1963591; active = well fitted inhibition curve with a large enough effect in the signal ratio in the repeat runs, not every such curve was filed as active; the % refers to the signal ratio)
In short: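 qHTS in CRE-bla HEK 293T cells: compound in DMSO, then 0.25 uM NKH477 (final), 3 h at 37 °C/5% CO2; beta-lactamase FRET read-out after 2 h substrate incubation.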

[20] = p53 small molecule agonists, cell-based qHTS assay with human liver microsomes: qHTS cell viability counter screen (AID 1963579); note: nearly all actives have a fitted effect of over 45% in size
In short: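 p53RE-bla cells (4,000/well) were pre-incubated 5 h at 37 C, then given compounds in DMSO plus human liver microsomes (0.5 mg/mL final) and NADPH (0.5 mg/mL final) for 16 h at 37 C. Viability was read by CellTiter-Glo luminescence.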

Measured: Potency

O=C1C(c2[nH]c3ccccc3c2O)=Nc2ccccc21
inactive: [1] | [2] | [3] | [4] | [5] | [6] | [7] | [8] | [9] | [10] | [11] | [12] | [13] | [14] | [15] | [16]

O=C1OC(c2ccc(O)cc2)(c2ccc(O)cc2)c2ccccc21
inactive: [3] | [4] | [5] | [6] | [7] | [8] | [9] | [10] | [11] | [17] | [12] | [18] | [19] | [13] | [15] | [16]
48.2 µM (active) and inactive: [1]
24.2 µM (active) and inactive: [2]

CCCCCCCCCCCC[N+](C)(C)C
inactive: [2] | [3] | [4] | [5] | [20] | [7] | [8] | [9] | [10] | [13] | [14] | [15] | [16]
active: [1] 48.4 µM and 30.6 µM and 48.6 µM | [17] 374 nM and 421 nM and 334 nM | [12] 27.5 µM and 245 nM

CC12CCC(CC1)C(C)(C)O2
inactive: [1] | [2] | [3] | [4] | [5] | [20] | [7] | [8] | [9] | [18] | [19] | [13] | [14] | [16]

O=c1c(-c2ccc(O)cc2)coc2cc(O)cc(O)c12
inactive and 15 µM (active): [2]
inactive: [1] | [3] | [4] | [5] | [20] | [8] | [9] | [18] | [13] | [16]

O=S(=O)(O)c1ccc2nc(-c3ccccc3)[nH]c2c1
active: [7] 15.5 µM
inactive: [1] | [2] | [3] | [4] | [5] | [6] | [9] | [10] | [11] | [12] | [18] | [13] | [14] | [15] | [16]

NS(=O)(=O)c1cc2c(cc1Cl)NCNS2(=O)=O
inactive: [1] | [2] | [3] | [4] | [5] | [6] | [20] | [8] | [18] | [13] | [14] | [15] | [16]

COC(=O)c1cccnc1
inactive: [1] | [2] | [3] | [4] | [5] | [6] | [7] | [8] | [9] | [10] | [11] | [17] | [12] | [18] | [19] | [13] | [14] | [15] | [16]

CN(C)CCC(c1ccccc1)c1ccccn1 (centres undefined)
inactive and 3.26 µM (active): [17]
inactive: [1] | [2] | [3] | [4] | [5] | [20] | [7] | [8] | [10] | [11] | [12] | [18] | [19] | [13] | [14] | [15] | [16]

C=C(C)C1CC=C(C)C(OC(C)=O)C1 (centres undefined)
inactive: [1] | [2] | [3] | [4] | [5] | [20] | [7] | [9] | [11] | [17] | [12] | [18] | [19] | [13] | [14] | [15] | [16]
inactive and 3.75 µM (active): [10]

CCOc1ccc(NC(C)=O)cc1
inactive: [1] | [2] | [3] | [4] | [5] | [6] | [7] | [8] | [18] | [19] | [13] | [14] | [15] | [16]

CCCCC(CC)COC(=O)CS (centres undefined)
inactive: [1] | [2] | [3] | [4] | [5] | [6] | [7] | [8] | [9] | [10] | [11] | [17] | [12] | [18] | [19] | [13] | [15] | [16]

O=C(O)CC(O)C(=O)O (centres undefined)
inactive: [1] | [2] | [3] | [4] | [5] | [20] | [7] | [8] | [9] | [10] | [11] | [17] | [12] | [18] | [19] | [13] | [14] | [15] | [16]

C/C=C/C(=O)N(CC)c1ccccc1C
inactive: [1] | [2] | [3] | [4] | [5] | [20] | [7] | [8] | [9] | [18] | [19] | [13] | [15] | [16]
